# Assay outcomes deposited in PubChem by National Center for Advancing Translational Sciences (NCATS).
# Rows were chosen to be rich in hits. Some 6.5% of all compounds tested hit in one or more screens of this group.
# Marburg entry inh – blocks Marburg virus binding to or entry into cells; Marburg virus pseudotyped entry inhibition, cell reporter; Potency, µM (highest dose often 37.8 µM), for the others: at the top dose activity change, negative = inhibition, actives largely listed as inhibitors; hit rate 1.8% among 300,000; AID 540276; calls by dose curve; tested in HEK293 cells; further: potency means the concentration at half of the fitted maximal effect
# VACV mCherry inh – vaccinia inhibition (mCherry reporter); AID 720579; Vaccinia virus mCherry reporter infection, fluorescence; Potency, µM (highest dose often 36.5 µM), inactives show top-dose activity change, negative = inhibition, actives largely listed as inhibitors; hit rate 0.63% among 310,000; calls by dose curve; tested in A549 cells; further: potency means the concentration at half of the fitted maximal effect; nearly all actives have a fitted effect of over 35% in size
# Vaccinia Venus – vaccinia inhibition (Venus reporter); Potency, µM (series often up to 36.5 µM), for the others: top-dose activity change, negative = inhibition, actives largely listed as inhibitors; hit rate 0.46% among 330,000; Vaccinia virus Venus reporter expression, fluorescence; calls by dose curve; tested in A549 cells; further: potency means the concentration at half of the fitted maximal effect; nearly all actives have a fitted effect of over 30% in size
# HCMV antiviral – blocks human cytomegalovirus replication | HFF cells, HCMV-luciferase reporter, 72 h; active compounds read low | activity change, negative = inhibition, % at 57.5 µM | hit rate 4.5% among 410,000; in the data active means activity change below about -60%; inconclusive means no clear call, values can overlap the other calls; inactive means above about -39%
#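 HFF cells seeded 16 h at 37C, treated with compounds, infected with luciferase-reporter HCMV at MOI 1 PFU/cell; luciferase read at 72 h post infection, normalized to buffer-only and Salinomycin controls.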
# FMDV antiviral – blocks foot and mouth disease virus; FMDV antiviral cell-based qHTS; Potency, µM (series often up to 57.9 µM), for the others: top-dose activity change, negative = inhibition, hits mostly inhibitors; hit rate 1.2% among 410,000; calls by dose curve; tested in HEK293T cells; further: read-out not given here; potency means the concentration at half of the fitted maximal effect; nearly all actives have a fitted effect of over 45% in size
# LASV entry inh – inhibitors of Lassa virus binding or cell entry. Lassa virus pseudotype entry inhibition, cell reporter. Potency, µM (series often up to 37.9 µM), for the others: top-dose activity change, negative = inhibition, most hits filed as inhibitors. hit rate 1.2% among 300,000. AID 540256; calls by dose curve; tested in HEK293 cells; further: potency means the concentration at half of the fitted maximal effect; nearly all actives have a fitted effect of over 50% in size
# The depositor's hits bear a star; i = inactive; ? = inconclusive; · = no result shown; ! = not active in a repeat; [ ] = another dose, or the depositor's remark. On the % scale 0 is the no-effect control and ±100 the full control effect.
SMILES,Marburg entry inh,VACV mCherry inh,Vaccinia Venus,HCMV antiviral,FMDV antiviral,LASV entry inh
COc1ccccc1NC(=O)C1=C(C)Nc2c(C(=O)Nc3ccc(F)cc3)cnn2C1c1cccc([N+](=O)[O-])c1 (stereo not given),·,i,-18%,-22,-7%,-19%[46.1 µM]
Cc1c(Br)cccc1NC(=O)C1(C)CCN1C(C)C (stereo not given),·,33%,6%,-80*,-9%,·
Cc1cccc(C)c1NC(=O)[C@H]1CCCCN1C,10%,·,·,·,·,·
CN(c1ccccc1)S(=O)(=O)c1ccc(C(=O)Nc2nnc(-c3ccco3)o2)cc1,?,?,-23%,-95*,-18%,-17%[46.1 µM]
C1=Cc2ccccc2/C1=C\c1cc[cH-]c1.[Fe+2].c1cc[cH-]c1,·,-12%,6%,·,·,·
CCCCc1ccc(S(=O)(=O)N[C@H]2CC[C@@]34CCCN3C(=O)CCC[C@H]4[C@H]2CCC)cc1,·,·,·,-10,·,·
Cc1onc(-c2ccccc2)c1-c1ccnc(N)n1,1%,-21%,-24%,49,-16%,18%
CC(C)(C)c1ccc(C(=O)Nc2sc3c(c2C(=O)O)CCC3)cc1,3.2µM*,-7%,-15%,-76*,-19%,?
O=C(c1ccco1)N1CCCC(c2nc(-c3ccc(S(=O)(=O)NCc4ccccc4)cc3)no2)C1 (stereo not given),?,-21%,?,-88*,?,?
O=C(NCCn1ccc2ccccc21)c1ccc(Cl)cc1,?,-18%,-15%,95,45%,24%[46.1 µM]
COc1cc(NC(=O)c2ccccc2)c(OC)cc1Cl,0%,·,?,127,0%,0%
CCCCCCn1c(SCC(=O)Nc2cc(C)on2)nc2ccccc2c1=O,?,·,·,-63*,7%,?
CCc1nc(N2CCCC2)c(C#N)c2c1CCCC2,12%,-11%,2%,-80*,-9%,18%
O=C(N/N=C/c1ccc([N+](=O)[O-])o1)c1cc(-c2ccncc2)nc2ccccc12,?,·,·,-67*,-8%,?
COC(=O)Cc1[nH]n(-c2nc3ccccc3s2)c(=O)c1C(C)=Nc1ccc(Cl)cc1,·,·,·,19,1µM*,·
CCOC(=O)CSc1nnc(Cc2ccc(OC)cc2)n1-c1ccccc1,7%,·,·,-109*,8%,2%
Cc1ccc(NC(=O)Nc2nnc(SCC(=O)N3CCC(C)CC3)s2)cc1,·,2%[7.34 µM],-4%[7.34 µM],-88*,-6%,20%[46.1 µM]
COc1cc(OC)c(NC(=O)c2ccccc2F)cc1Cl,·,·,·,-3,36%,·
COc1cc(/C=C/c2nc3ccccc3c(=O)n2-c2cccc(O)c2)ccc1O,?,?,177%,0,?,1.3µM*
Cn1c(Nc2ccccc2)nc2cnc(-c3ccc(S(C)(=O)=O)cc3)cc21,·,·,·,-4,·,·
Cc1cc(C(=O)CSc2nnc(Nc3ccccc3F)s2)c(C)n1CC1CCCO1 (stereo not given),-19%,i,-15%,-11,?,-6%
Cc1ccc(C#N)c(SCc2nnc(-c3ccc(Cl)cc3)o2)n1,2.1µM*,-12%,-11%,-91*,20µM*,?
Cc1ccc(C(=O)[C@H]2[C@H](c3cccs3)NC(=O)N[C@]2(O)C(F)(F)F)cc1,-26%,·,·,·,·,·
COc1ccc2[nH]c(=O)c(CN(CCN3CCCC3)C(=O)Nc3ccccc3Cl)cc2c1,-26%,·,-14%,-88*,-15%,-10%
CCOC(=O)NN=C1C[C@@H](O)[C@@H](O)[C@@H]2[C@H]3C(=O)N(CC)C(=O)[C@@H]3CC[C@@H]12,8%[14.2 µM],·,·,·,·,?
SMILES,Marburg entry inh,VACV mCherry inh,Vaccinia Venus,HCMV antiviral,FMDV antiviral,LASV entry inh
CN(C(=O)c1ccc(NC(=O)Cc2ccccc2)cc1)c1ccccc1,26%,-2%,-18%,67,31%,-14%
Cc1ccc(OCC(=O)Nc2c(Cl)ccc3nsnc23)cc1C,-10%[46.1 µM],-7%,3%,2,-18%,-2%[46.1 µM]
CSc1cccc(NC(=O)c2ccc(CN3CCc4ccccc4C3)cc2)c1,?,-19%,?,-61*,?,?
COc1ccc(-c2cn3nc(C)c(C)nc3n2)cc1OC,·,·,·,0,33%,·
Cc1sc2ncnc(N3CCCCC3)c2c1C,-8%,·,·,?,?,-3%
COc1ccccc1C(NC(C)=O)c1cc(Cl)c2cccnc2c1O (stereo not given),3.2µM*,?,?,-96*,21%,?
O=C(CSc1c2c(nc3cc(Cl)ccc13)CCCC2)N1CCN(c2ccccc2)CC1,-27%[46.1 µM],-18%,-18%,-78*,?,-10%[46.1 µM]
CCc1ccc(NC(=O)c2cnn(-c3ccccc3)c2-n2cccc2)cc1,?,-12%,-12%,-29,-28%,-38%[46.1 µM]
O=C1Nc2c(Cl)cc(Cl)cc2C12Nc1ccccc1S2 (stereo not given),·,·,·,-22,·,·
O=C(NC1CCCC1)C(c1ccccc1)N(C(=O)c1ccco1)C1CCCC1 (stereo not given),-22%,-15%,-9%,-78*,·,-2%
COc1cccc2c1Oc1ncccc1N(C(=O)CCC(=O)NC(C)C)C2,·,-9%,-4%,0,-12%,-3%[46.1 µM]
COc1ccc(OC)c(CCNC(=O)CN2C(=O)COc3ccc(S(=O)(=O)N4CCOCC4)cc32)c1,?,-17%,-25%,-72*,-4%,1%[46.1 µM]
O=C(Cn1ncc(Cl)c(Cl)c1=O)NC(=O)NC1CCCCC1,11µM*,-35%,?,-94*,35µM*,?
CCCCNC(=O)c1ccc2c(c1)N=C(CC)c1ccccc1S2,?,-3%,-28%,-35,-9%,?
CCOC(=O)Cc1ccc(NC(=O)N(Cc2ccc(OC)cc2)C2CCN(C(C)=O)CC2)cc1,·,3%,-2%,-6,-13%,4%[46.1 µM]
COc1ccccc1NC(=O)CSc1nc(-c2ccc(C(C)(C)C)cc2)c(C#N)c(=O)[nH]1,12%[46.1 µM],-15%,-8%,-22,-9%,2%[46.1 µM]
O=C(CCl)Nc1ccc(Oc2cnc3ccccc3n2)cc1,?,·,·,-104*,20µM*,21µM*
CC(Nc1oc(-c2ccccc2)nc1C(C)(C)C)c1ccccc1 (stereo not given),-5%[14.2 µM],·,·,·,·,?
Cc1ccc2nc(SC(C)C(=O)Nc3cccc([N+](=O)[O-])c3)[nH]c2c1 (stereo not given),?,-22%,?,-67*,?,-11%
COc1ccc(/C=N/n2c(SC)nnc2-c2ccccc2)c(OC)c1OC,5µM*,·,?,?,-29%,3.5µM*
CCOC(=O)C1=C(CSc2nc3ccccc3s2)NC(=O)NC1c1ccc(OC)cc1 (stereo not given),?,?,?,-60*,·,?
Clc1ccc2nnnc(-c3ccccc3)c2c1,6.5µM*,13µM*,13µM*,-102*,?,10µM*
CCOC(=O)c1ccc(N2C(=O)c3[nH]nc(-c4ccc(OCC)cc4)c3C2c2cccs2)cc1 (stereo not given),?,?,?,-65*,?,?
Oc1c(CN2CCN(c3ccccc3)CC2)cc(Br)c2cccnc12,·,·,·,-70*,?,·
